Pf growth 48h: P. falciparum growth inhibition at 48 hours (one generation) | AID 504832 | P. falciparum luciferase growth in erythrocytes, 48 h | Potency, µM (top dose mostly 28.7 µM), inactives show top-dose activity change, negative = inhibition, hits mostly inhibitors | 5.9% of 310,000 active; further: on the % scale 0 is the no-effect control and ±100 the full control effect
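Erythrocytes infected with P. falciparum carrying an integrated firefly luciferase reporter (2% hematocrit, 0.1% parasitemia final) were exposed to compounds in RPMI 1640 with 0.5% Albumax at 37 C, 5% CO2. Growth inhibition was scored as reduced luminescence.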
SARS PLP yeast: SARS-CoV PLP inhibition in yeast; 0.19% of 330,000 active; S. cerevisiae expressing SARS-CoV PLpro, growth rescue; Potency, µM (series often up to 32.9 µM), for inactives: at the highest dose activity, positive = growth rescue, usual class: activators; calls by dose curve; further: 0% is about no effect; nearly all actives have a fitted effect of over 55% in size
NS1 function inh: influenza NS1 inhibition; 0.4% of 270,000 active; Potency, µM (doses to about 46.1 µM), without a hit: top-dose activity, positive = more growth; AID 2326; calls by dose curve; further: actives are rising curves; nearly all actives have a fitted effect of over 50% in size
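S. cerevisiae expressing influenza A NS1, grown in glucose, washed, then diluted 1:100 into pH 6.0 -URA galactose medium with 23 nl compound. Growth recovery read as OD600; NS1-free strain serves as control.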
Pf growth 96h: P. falciparum growth inhibition at 96 hour, primary screen for plastid delayed-death inhibitors | P. falciparum luciferase reporter growth, 96 h | Potency, µM (highest dose often 28.7 µM), without a hit: top-dose activity change, negative = inhibition, most hits filed as inhibitors | 6.9% of 320,000 active | AID 504834; further: on the % scale 0 is the no-effect control and ±100 the full control effect
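Luminescence readout: decreased luciferase signal marks inhibited growth of reporter-expressing P. falciparum in infected red cells (2% hematocrit, 0.05% parasitemia final), exposed to compound two generations (96 h, 37 C, 5% CO2).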
Active calls of the source: *; ? = inconclusive; / = no result given; [ ] = dose if it differs, or a comment. Only some compounds are listed: those with a hit (about 10% of all), similar ones and a draw of the others. Unless noted, the call rests on the fitted dose curve; in most records, active means well fitted inhibition curve with a large enough effect; inconclusive means small, poorly fitted or top-dose-only effect, or another doubt; inactive means no such curve, though single readings can be large or run the other way. Potency means the concentration at half of the fitted maximal effect.

SMILES | Pf growth 48h | SARS PLP yeast | NS1 function inh | Pf growth 96h
COC(=O)c1[nH]c2cc(OC)ccc2c1NC(=O)CCN1CCCC(C)(C)C1 | 1% | 3% | 11% | 1.7µM*
COc1ccc(C)cc1NC(=O)C1CCN(C(=O)C2CC(=O)N(c3ccc(C)cc3)C2)CC1 (stereo unspecified) | 7% | 1% | -10% | 29%
CCOc1ccc(S(=O)(=O)Nc2ccc(C(=O)N/N=C/c3c(C)nn(-c4ccccc4)c3N3CCCC3)cc2)cc1 | ? | 17% | 24% | ?
C=CCn1c(O)c(N=NC(=S)Nc2cccc(OC)c2)c2ccccc21 | 3.7µM* | 20% | 5% | ?
CC1CCN(CCOCCOc2ccc(Cl)cc2Br)CC1 | ? | -4% | -10% | 6.6µM*
O=C(O)COc1ccccc1/C=N/NC(=O)CSc1nnc(SCc2ccc(Cl)cc2)s1 | 15% | -4% | 12% | 9%
CSc1ncc(C(C)=O)c(C)n1 | -6% | 0% | / | 37%
O=c1oc2ccccc2cc1-c1nc2ccccc2o1 | 44% | -3% | -44% | 2%
CCCCNC(=O)/C(=C\c1ccc([N+](=O)[O-])o1)NC(=O)c1ccccc1 | ? | -2% | / | -19%
Cc1ccc(NC(=O)CSCC(=O)N(CCC(C)C)c2c(N)n(Cc3ccccc3)c(=O)[nH]c2=O)cc1 | ? | -3% | / | -3%
CCCCc1ccc(NC(=O)CSC2=NN3CCCC(=O)N=C3S2)cc1 | -4% | -1% | -7% | 2.1µM*
CC(C(=O)Nc1ccccc1F)N1CCN(S(=O)(=O)c2ccc(C(F)(F)F)cc2)CC1 (stereo unspecified) | ? | 1% | / | 0%
COc1ccccc1-c1nnc(SC(C)C(=O)Nc2ccc(C(N)=O)cc2)o1 (stereo unspecified) | 6% | 2% | / | -6%
CCOC(=O)c1cc2c(=O)n3cccc(C)c3nc2n(Cc2ccco2)c1=NC(=O)c1ccccc1 | ? | -1% | 13% | 12µM*
COc1ccc(Nc2nc(Nc3ccc(OC)cc3)nc(SC3=NCCS3)n2)cc1 | / | -3% | 11% | 12µM*
CCOc1ccc(-n2c(Cc3cc(=O)[nH]c(=O)[nH]3)nnc2SC(C)C)cc1 | 2% | -8% | ? | ?
COc1ccc2cc1Oc1ccc(cc1)C[C@H]1c3cc(c(OC)cc3CCN1C)Oc1c(OC)c(OC)cc3c1[C@H](C2)N(C)CC3 | 2.1µM* | 1% | 1% | 2.1µM*
CN1CCN(CCCNC(=O)CCCOc2cc(=O)n(C)c3ccccc23)CC1 | 12% | -1% | -13% | 13%
COc1ccc(C(C(=O)NC(C)(C)C)N(CC2CCCO2)C(=O)CCC(=O)Nc2cc(C)on2)cc1 (stereo unspecified) | / | ? | 0% | -24%
CCN(CC)C(=O)Oc1nnc(SC(C)C)n1-c1ccc(Cl)cc1 | ? | 1% | -3% | ?
COc1ccccc1OCC(=O)Nc1sc2c(c1C(N)=O)CCC2 | / | -2% | / | /
O=C(O)CCC(=O)Nc1ccc(Oc2ncnc3cc(Cl)ccc23)nc1 | 27% | 2% | 9% | 39%
Cc1ccc(C(=O)N/C(=C/c2ccco2)C(=O)NC2CCS(=O)(=O)C2)cc1 (stereo unspecified) | 14% | -2% | / | 3%
CCCOC(=O)c1ccccc1 | -1% | / | / | 2%
COc1ccc(-c2cc3c(=O)n(CC(=O)NCCCN4CCC(N5CCCCC5)CC4)nc(C)n3n2)cc1 | ? | 0% | -4% | 8.3µM*
SMILES | Pf growth 48h | SARS PLP yeast | NS1 function inh | Pf growth 96h
Fc1ccc(Nc2nc(NCc3ccco3)c3ccccc3n2)cc1 | 0.37µM* | -3% | -51% | ?
CC1CN(C(=O)CCNC(=O)c2ccc(Br)cc2)CC(C)O1 (stereo unspecified) | 0% | 6% | / | 0%
Cc1[nH]n(-c2cccc(Cl)c2)c(=O)c1C=NCC(C)C | 250% | -11% | / | 184%
CCN1C(=O)c2cccc3c(NC(=O)c4ccc(S(=O)(=O)N(C)C)cc4)ccc1c23 | 12µM* | -8% | -4% | 10%
O=C(COc1cc2oc(=O)c3c(c2cc1Cl)CCCC3)NCC1CCC(C(=O)O)CC1 (stereo unspecified) | 22% | -1% | 4% | ?
Cc1ccc(Nc2nc(N)c([N+](=O)[O-])c(NCc3ccco3)n2)cc1 | 0% | 9% | 11% | 12µM*
Cc1cc(CNC(=S)Nc2cccc(Cl)c2Cl)nn1C | -6% | -1% | 0% | -1%
O=C(CCN1CCc2ccccc2C1)Nc1cccc(F)c1 | 2% | -2% | -8% | 4.1µM*
CC(NC(=S)NC1CCC(C(C)(C)C)CC1)c1ccccc1 (stereo unspecified) | 7.4µM* | -2% | 18% | 9.3µM*
COc1ccc2sc(-c3ccccc3OC)c(-c3ccc(O)cc3)c2c1 | ? | -1% | / | 2.3µM*
CCc1ccccc1NC(=S)NC1CC2CCC(C1)N2Cc1ccc(F)cc1 (stereo unspecified) | 7.4µM* | 0% | -1% | -8%
O=c1oc(-c2ccco2)nc2c1cnn2-c1ccccc1 | -4% | -8% | -59% | -5%

Screening results (PubChem BioAssay)
